This is part of a sample that, as a whole, favours compounds with a hit. Of some 79,000 tested, about 15% had one in any assay. A number with no mark means an inactive call. The source made the active and inactive calls. No stated cut-off is given here; in the data, active means growth inhibition above about 70%; inactive means the rest. Where a SMILES comes first, the peptide text is derived from it. [ ]: non-standard residue; d: D form. The star is where a group is joined. Hyp = O=C(O)[CH]1C[CH](O)CN1; Cbz = O=C(OCc1ccccc1)*
Assay: NCI Yeast Anticancer Drug Screen. Data for the cln2 rad14 strain (AID 165);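 further: 0% = growth equal to vehicle treated cultures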
Details: S. cerevisiae cln2 rad14 strain, at 50.0 µM, stronger effect = higher value
Procedure: Growth inhibition of yeast strains with defined genetic alterations is measured as a screen for potential anti-cancer activity. Selected strains with alterations in DNA damage repair or cell cycle control were exposed to compounds and growth inhibition was measured relative to vehicle treated controls. The strain used in this assay is cln2 rad14

Row | SMILES | growth inhibition
1 | CCCNC(=O)/C=C/C(=O)NCCC | -43.2%
2 | CCc1c2c(nc3ccc(O)cc13)-c1cc3c(c(=O)n1C2)COC(=O)[C@]3(O)CC | 10.6%
3 | CCCCn1cc(C(=O)O)c(=O)c2c3sccc3ccc21 | -5.15%
4 | O=C1C=C(Sc2ccccc2)c2nccc3c2c1nc1ccccc13 | 6.55%
5 | O=C1C(N=Nc2ccc(S(=O)(=O)Nc3ccccn3)cc2)C(=O)N(c2ccccc2)C(=S)N1c1ccccc1 | 18.3%
6 | CC(=O)CC(C)(C)c1cc(CC(C)(C)C(N)=O)on1 | 11.2%
7 | COc1ccc2c(c1)CCC1C(=O)NN=C21 (stereo not given) | -43.4%
8 | O=C(O)COc1ccccc1OCC(=O)O | 0.6%
9 | CC(C)(c1ccc(O)c([N+](=O)[O-])c1)c1ccc(O)c([N+](=O)[O-])c1 | -26.4%
10 | Cc1ccc(Nc2nc(C)c(C(=O)C/C(=N/NC(N)=S)C(=O)Nc3cc(Cl)cc(Cl)c3)s2)cc1 | 22.1%
11 | CN(C)c1nc(N(C)C)c2cnn(C)c2n1 | -15.8%
12 | O=C(O)C(O)(O)C(O)(O)C(=O)O | 4.85%
13 | CCCCCCCCCCCCCCCCCCS | -14.7%
14 | CC(=O)C1=C(C)N2C(=NC3=C(CCc4ccccc43)C2c2ccc(F)cc2)S1 (stereo not given) | 11.3%
15 | C=CCOc1cc(=O)[nH]c2ccccc12 | -51.1%
16 | Cc1ccc(S(=O)OCC23CC4CC(CC(C4)C2)C3)cc1 (stereo not given) | 17.5%
17 | O=c1[nH]cc(COCC(O)CO)c(=O)[nH]1 (stereo not given) | 3.95%
18 | c1ccc(C(c2ccccc2)c2cc(-c3cc(C(c4ccccc4)c4ccccc4)[nH]n3)n[nH]2)cc1 | -28.6%
19 | NC(=O)CNC(=O)C1CC(O)CN1C(=O)C1CCCN1C(=O)OCc1ccccc1 (stereo not drawn) (Cbz-Pro-[Hyp]-Gly-NH2; configuration not given here) | 4.15%
20 | CN1CCCNCCN(CCc2ccccn2)CCCN(C)CC1 | -7.75%

Row | SMILES | growth inhibition
21 | CCCc1c(O)ccc(C)c1C | -36.2%
22 | CC(=O)N1OCCc2ccccc21 | -37.5%
23 | Cn1c(=O)c2c(nc(Cl)n2Cc2ccccc2)n(C)c1=O | 23.6%
24 | CC(C(=O)O)C1(O)CCCCC1 (stereo not given) | -25.4%
25 | CCOC(=O)C(C#N)=C1c2ccccc2Oc2ccccc21 | -46%
26 | COc1ccc(C=Nc2ccc([N+](=O)[O-])cc2O)cc1 | -10.9%
27 | O=C1/C(=C/c2cccs2)CCc2ccccc21 | -16.1%
28 | O=C1OCCC2(CCN(Cc3ccccc3)CC2)O1 | -0.3%
29 | Cn1c(=N)n(CC(=O)NC23CC4CC(CC(C4)C2)C3)c2ccccc21 | 2.75%
30 | OCn1c2ccccc2c2ccccc21 | 20.8%
31 | CCCCC1CCC(C(=O)O)=NC1 (stereo not given) | -9.95%
32 | CCOC(=O)C(NC(=O)C(CCCCNP(=O)(OCC)OCC)NC(=O)C(C)NC(C)=O)C(C)C (stereo not given) | -25.6%
33 | CCOC(=O)c1ccccc1[N+](=O)[O-] | -11.7%
34 | CCOC(=O)C1CN(C2CCCCC2)CCC1=O (stereo not given) | -37%
35 | CN1NC(c2ccc(Cl)cc2)=C(C#N)C(=O)CC1c1ccccc1 (stereo not given) | 10.5%
36 | O=C(O)CSC(=S)c1ccccc1 | -5.7%
37 | Cc1ccc(S(=O)(=O)/N=C/C=P(c2ccccc2)(c2ccccc2)c2ccccc2)cc1 | -19%
38 | Cc1ccc(Cl)cc1NC(=O)C(Br)C(Br)C(=O)O (stereo not given) | 90.2% (active)
39 | CC(=O)Nc1cc(C)cc(Br)c1 | 9.05%
40 | Cc1c2c(cc3c1[nH]c1ccccc13)C(=O)c1ccccc1C2=O | 75.3% (active)
